This passage reports composite z-score and z-score results from PubChem BioAssay.

Calls of active or inactive are those of the source.

Assay [1] has as its system Plasmodium falciparum Sir2 (PF13_0152, Sir2A). The assay can be described thus: Plasmodium falciparum Sir2A binding compounds – biochemical, small-molecule microarray, 635 nm fluorescence, primary screen (AID 1098).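 Also: score merges spot fluorescence intensity with its signal-to-noise ratio.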 The note with it: fluorescence 635 nm, higher = more signal.
A short description of assay [2]: probe aDKK1 binding to arrayed compounds – biochemical, biotinylated probe, 635/667 nm fluorescence, primary screen (AID 1099).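 Also: score merges 667nm spot fluorescence with signal to noise across triplicate slides; reference of the scale not given here.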 The note with it: small-molecule microarray, higher = more signal.
Assay [3] can be described thus: probe aCHRDL2 binding to arrayed compounds – biochemical, biotinylated probe, 635/667 nm fluorescence, primary screen (AID 1100). The conditions noted are these: small-molecule microarray, higher = more signal.
Assay [4] in a line: change in splice reporter luminescence, either direction, cell-based, HEK293, spliceosome inhibition project, primary screen (AID 1101).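 Also: HEK293 cells carrying a splicing-competent luciferase reporter gene; test concentration not given here.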 The conditions noted are these: HEK293 splicing luciferase reporter, 24 h, higher = more signal, called active from +8 up or from −8 down.
The target of assay [5] is Fibroblast growth factor 10 (Homo sapiens) (UniProt O15520). The assay can be described thus: compounds binding fibroblast growth factor 10 – biochemical, small-molecule microarray, 635 nm fluorescence, primary screen (AID 1102). The conditions noted are these: FGF10 binding, fluorescence 635 nm, higher = more signal.
Assay [6] concerns glycogen synthase kinase-3 (GSK3A per assay name; protocol says GSK3B). The assay can be described thus: compounds binding glycogen synthase kinase-3 – biochemical, small-molecule microarray, 635 nm fluorescence, GSK3A, primary screen (AID 1103). Also: the record names both GSK3A and GSK3B. The conditions noted are these: fluorescence 635 nm, higher = more signal.
The target in assay [7] is Epidermal growth factor receptor (Homo sapiens) (UniProt P00533). The assay can be described thus: compounds binding epidermal growth factor receptor – biochemical, small-molecule microarray, 635 nm fluorescence, primary screen (AID 1104).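 Also: score merges 667 nm emission intensity with spot signal to noise over triplicate slides.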 The note with it: EGFR binding, higher = more signal.
The target of assay [8] is Follistatin-related protein 3 (Homo sapiens) (UniProt O95633). The assay can be described thus: compounds binding follistatin-related protein 3 – biochemical, small-molecule microarray, 635 nm fluorescence, primary screen (AID 1105).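 Also: score merges emission near 667 nm and signal to noise per printed spot across three slides.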 The conditions noted are these: FSTL3 binding, higher = more signal.
Assay [9] deals with Dickkopf-related protein 1 (Homo sapiens) (UniProt O94907). The assay can be described thus: small molecules binding DKK1 protein – biochemical, small-molecule microarray, 635 nm fluorescence scan, primary screen (AID 1106).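 Also: score merges emission near 667 nm with signal to noise over three replicate slides.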 The conditions noted are these: higher = more signal.
For assay [10], the system named is Inhibin beta A chain (activin A). The assay can be described thus: small molecules binding activin A – biochemical, small-molecule microarray, 635 nm fluorescence scan, primary screen (AID 1107).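 Also: mouse activin A protein probed at 4.33 µg/mL on printed slides; score merges bound-protein fluorescence near 667 nm with spot signal-to-noise.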 The conditions noted are these: INHBA, higher = more signal.

Epidermal growth factor receptor (Homo sapiens), sequence (P00533 whole entry, looked up): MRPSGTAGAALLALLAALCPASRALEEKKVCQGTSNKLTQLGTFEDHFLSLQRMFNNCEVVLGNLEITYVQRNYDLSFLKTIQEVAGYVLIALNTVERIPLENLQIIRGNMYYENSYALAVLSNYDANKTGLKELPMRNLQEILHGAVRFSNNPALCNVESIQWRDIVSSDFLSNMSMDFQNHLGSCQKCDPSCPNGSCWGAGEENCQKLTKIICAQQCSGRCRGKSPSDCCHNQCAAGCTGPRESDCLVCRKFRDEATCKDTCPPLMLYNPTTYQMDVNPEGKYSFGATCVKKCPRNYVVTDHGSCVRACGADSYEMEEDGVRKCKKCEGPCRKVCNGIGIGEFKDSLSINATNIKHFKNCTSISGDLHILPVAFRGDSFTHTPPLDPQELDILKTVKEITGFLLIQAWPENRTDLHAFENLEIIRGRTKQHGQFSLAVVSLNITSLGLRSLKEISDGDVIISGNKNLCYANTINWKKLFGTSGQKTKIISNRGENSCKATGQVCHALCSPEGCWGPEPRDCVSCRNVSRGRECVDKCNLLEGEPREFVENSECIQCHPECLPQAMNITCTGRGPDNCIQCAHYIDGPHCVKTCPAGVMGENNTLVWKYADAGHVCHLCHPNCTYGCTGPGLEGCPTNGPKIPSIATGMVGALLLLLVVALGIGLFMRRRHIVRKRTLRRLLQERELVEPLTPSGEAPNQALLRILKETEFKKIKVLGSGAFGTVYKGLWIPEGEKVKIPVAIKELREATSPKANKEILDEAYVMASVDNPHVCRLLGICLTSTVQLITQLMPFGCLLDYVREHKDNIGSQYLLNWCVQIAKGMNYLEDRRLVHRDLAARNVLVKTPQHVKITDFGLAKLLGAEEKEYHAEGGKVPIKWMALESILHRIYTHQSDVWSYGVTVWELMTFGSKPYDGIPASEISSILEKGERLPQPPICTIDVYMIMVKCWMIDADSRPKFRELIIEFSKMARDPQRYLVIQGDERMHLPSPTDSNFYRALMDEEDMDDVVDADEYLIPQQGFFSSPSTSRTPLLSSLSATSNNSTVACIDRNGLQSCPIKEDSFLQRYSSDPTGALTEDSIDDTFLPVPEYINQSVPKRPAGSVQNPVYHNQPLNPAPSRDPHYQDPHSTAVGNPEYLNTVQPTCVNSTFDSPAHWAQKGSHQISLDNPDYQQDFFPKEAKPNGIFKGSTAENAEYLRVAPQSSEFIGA
Dickkopf-related protein 1 (Homo sapiens), sequence (O94907 whole entry, looked up): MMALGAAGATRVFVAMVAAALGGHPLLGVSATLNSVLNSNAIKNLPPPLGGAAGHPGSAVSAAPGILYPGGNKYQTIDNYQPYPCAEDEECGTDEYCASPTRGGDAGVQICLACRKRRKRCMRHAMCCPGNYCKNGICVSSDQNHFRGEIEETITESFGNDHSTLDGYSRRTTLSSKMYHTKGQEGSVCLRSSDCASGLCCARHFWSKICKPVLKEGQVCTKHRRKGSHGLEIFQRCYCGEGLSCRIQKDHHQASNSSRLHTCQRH
Follistatin-related protein 3 (Homo sapiens), sequence (O95633 whole entry, looked up): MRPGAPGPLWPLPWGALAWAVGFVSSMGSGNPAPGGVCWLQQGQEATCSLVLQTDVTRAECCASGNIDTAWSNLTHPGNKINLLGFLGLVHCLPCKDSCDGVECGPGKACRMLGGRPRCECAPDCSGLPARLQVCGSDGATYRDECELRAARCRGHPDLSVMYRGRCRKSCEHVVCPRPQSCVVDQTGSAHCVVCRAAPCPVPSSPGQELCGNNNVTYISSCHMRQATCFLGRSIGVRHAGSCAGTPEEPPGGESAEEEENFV
Fibroblast growth factor 10 (Homo sapiens), sequence (O15520 whole entry, looked up): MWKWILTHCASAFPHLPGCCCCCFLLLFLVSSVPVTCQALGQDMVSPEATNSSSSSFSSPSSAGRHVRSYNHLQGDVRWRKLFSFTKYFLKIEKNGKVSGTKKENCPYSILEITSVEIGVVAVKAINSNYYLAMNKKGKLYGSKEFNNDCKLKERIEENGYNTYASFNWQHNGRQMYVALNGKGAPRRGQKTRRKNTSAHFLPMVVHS

For `COCC(=C=CC[C@H](O)c1ccc(OCCO)cc1)C[C@H](O)c1cc(Cl)cc(Cl)c1O`, the composite z-score in assay [1] is 0.654; in assay [2], -0.268; in [3], -0.0229; in assay [5], 1.55; in [6] it was 0.26; in [7] it was 0.0404. Besides, the composite z-score was 1.11 in assay [8], -0.043 in assay [9] and 0.598 in assay [10]. The z-score in assay [4] was -2.51 (inactive).
In the case of `COC(=O)c1ccc(C23CC2(C(NP(=O)(c2ccccc2)c2ccccc2)c2ccccc2)C3)cc1` (stereo not given), the composite z-score in [1] was 0.36; in assay [2], 1.83; in assay [3], 1.39; in assay [5], 0.831; in [6], -0.0094; in assay [7], 0.134. For the same molecule, the composite z-score in assay [8] is 0.835; in [9], -0.63; in [10], 0.893. In assay [4], the z-score is -3.03 (inactive).
Turning to `O=C1C=CC(=O)[C@@H]2CC(COc3ccccc3)=C3[C@@H](CCc4ccccc4)OB(O)C[C@@H]3[C@H]12`, the composite z-score was 0.403 in [1]; -0.339 in [2]; -0.523 in assay [3]; 0.545 in assay [5]; 0.34 in assay [6]; 0.515 in assay [7]. Moreover, the composite z-score came out at 0.887 in [8], 1.07 in assay [9] and 0.72 in assay [10]. For the same molecule, in assay [4], the z-score was 2.04 (inactive).
On to `O=C1O[C@H](c2ccccc2)[C@H](c2ccccc2)N2[C@H]1[C@@H](C(=O)NC[C@H](O)c1ccccc1)[C@]1(C(=O)Nc3ccc(C#CCCO)cc31)[C@H]2c1ccc(O)cc1`, for which the composite z-score in [1] was -0.229; in assay [2] it was -0.145; in assay [3], 0.0258; in assay [5], -0.716; in [6] it was -1.28; in assay [7] it was -0.286. For the same molecule, the composite z-score was -1.17 in [8], -0.523 in [9] and 0.644 in [10]. In [4], the z-score is -0.551 (inactive).
For the molecule `C=CC[C@@H](OC(=O)Nc1ccc(OC)cc1)c1ccc(O)c2ccccc12`, the composite z-score is 1.43 in assay [1]; -0.0942 in assay [2]; -0.0826 in [3]; 1.2 in assay [5]; 1.28 in [6]; 1.06 in assay [7]. Besides, the composite z-score in assay [8] came out at 1.4; in [9], 1.23; in assay [10] it was 1.07. The z-score in assay [4] is -0.806 (inactive).
Regarding `[N-]=[N+]=NCc1ccccc1[C@@H]1OC(c2ccc(OCCCO)cc2)=N[C@]1(Cc1ccccc1)C(=O)N1CCCCC1`, the composite z-score is 1.36 in assay [1]; 0.792 in [2]; 0.63 in [3]; 1.32 in [5]; 1.18 in assay [6]; -0.167 in [7]. For the same molecule, the results for the composite z-score in assay [8], in assay [9] and in assay [10] were 0.584, 0.118 and 0.407, respectively. For the same molecule, the z-score in assay [4] is -0.276 (inactive).
With `CN(C)C(=O)[C@]1(CCC(=O)OC(C)(C)C)N=C(c2ccc(OCCCO)cc2)O[C@@H]1c1ccccc1N=[N+]=[N-]`, the composite z-score in assay [1] amounted to 1.44; in [2], 0.533; in [3] it was 0.863; in assay [5], 1.25; in [6] it was 1.33; in [7], 0.17. Also, the composite z-score in [8] was 0.644; in assay [9], -0.394; in [10] it was 0.252. Besides, the z-score in assay [4] is -0.194 (inactive).
For the molecule `CC(C)CNC(=O)[C@@]1(c2ccc([N+](=O)[O-])cc2)CC(=O)N(CC23CC4CC(CC(C4)C2)C3)[C@@H]1c1ccc(CO)cc1`, the composite z-score in assay [1] was determined as 0.947; in [2], 0.0324; in assay [3], 0.555; in assay [5] it was 1.24; in assay [6], 0.715; in assay [7], 0.283. The results for the composite z-score in assay [8], in [9] and in assay [10] were 0.58, 0.127 and 0.328, respectively. The z-score in [4] was -2.11 (inactive).
